Assay results from the supplement of paper PMC9135407.
Where a name gives a salt, the structure may show the parent alone.

These compounds were tested on primary human hepatic stellate cells (donor 1) (assay: ACTA2 mRNA fold change vs DMSO (normalised to PSMB2); higher = more ACTA2 expression). Details: 48 h.
Experimental: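 Secondary qRT-PCR screen in primary human HSCs (donor 1), 384-well plates, with compounds dispensed in quadruplicate and incubated for 48 h. Cells-to-CT lysates were used for multiplexed TaqMan qPCR of ACTA2 or COL1A1 with PSMB2 as reference. Fold changes versus DMSO come from a linear model (Ct_gene ~ Ct_PSMB2 + plate + chemical). A hit is defined as COL1A1 and ACTA2 FC <0.5 (FDR <0.05) with PSMB2 between 0.2 and 2.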

| SMILES | ACTA2 mRNA fold change |
| --- | --- |
| Cc1ccc2c(c1)c1c3n2CCNC3CCC1 (stereo not given) [Pirlindole mesylate] (20.6667 µM) | 0.712 |
| CNCCCC12CCC(c3ccccc31)c1ccccc12 [Maprotiline hydrochloride] (33.3333 µM) | 0.0243 |
| Cn1cc(CNCC2CCN(c3ncc(C(=O)NO)cn3)CC2)c2ccccc21 [Quisinostat] (33.3333 µM) | 0.00604 |
| CCCCc1oc2ccccc2c1C(=O)c1cc(I)c(OCCN(CC)CC)c(I)c1 (33.3333 µM) | 0.0284 |
| CCN(CC)CC#CCOC(=O)C(O)(c1ccccc1)C1CCCCC1 (stereo not given) [Oxybutynin chloride] (16.9333 µM) | 1.09 |
| CN1CCN2c3ccccc3Cc3ccccc3C2C1 (stereo not given) [Mianserin hcl] (25.2333 µM) | 0.899 |
| Cc1cc(Nc2cc(N3CCN(C)CC3)nc(/C=C/c3ccccc3)n2)n[nH]1 (11.1 µM) | 0.703 |
| C[C@@H]1CN(CCCn2c3ccccc3c3ccccc32)C[C@H](C)N1 [Rimcazole dihydrochloride] (33.3333 µM) | 0.0478 |
| CN(C)CCC(c1ccc(Br)cc1)c1ccccn1 (stereo not given) [Brompheniramine maleate] (33.3333 µM) | 1.25 |
| O=C(Nc1cc(C(F)(F)F)cc(C(F)(F)F)c1)c1cc(Cl)ccc1O (33.3333 µM) | 0.0138 |
| N=C(N)SCCc1ccc(OCc2ccc([N+](=O)[O-])cc2)cc1 [KB-R7943 mesylate] (33.3333 µM) | 0.0804 |
| CCCCCCCCc1ccc(CCC(N)(CO)CO)cc1 [Fingolimod (FTY720) HCl] (11.1 µM) | 0.301 |
| CC1(C)CC(=O)c2c(C(F)(F)F)nn(-c3ccc(C(N)=O)c(N[C@H]4CC[C@H](OC(=O)CN)CC4)c3)c2C1 (33.3333 µM) | 0.967 |
| CNC(=O)[C@@H](Cc1ccccc1)N(C)C(=O)[C@@H](Cc1ccc2ccccc2c1)N(C)C(=O)/C=C/CC(C)(C)N [Tabimorelin] (33.3333 µM) | 0.46 |
| CCc1cc2c(cc1CC)CC(NC[C@H](O)c1ccc(O)c3[nH]c(=O)ccc13)C2 [Indacaterol Maleate] (33.3333 µM) | 0.0334 |
| O=C1NC(=O)/C(=C/c2ccc(-c3ccc(F)cc3O)o2)S1 (33.3333 µM) | 0.0492 |
| Cc1cnc(-c2cnc(NCCNc3ccc(C#N)cn3)nc2-c2ccc(Cl)cc2Cl)[nH]1 (33.3333 µM) | 0.259 |
| CCNC(=O)c1noc(-c2cc(C(C)C)c(O)cc2O)c1-c1ccc(CN2CCOCC2)cc1 (11.1 µM) | 1.19 |
| C#C[C@]1(O)CC[C@H]2[C@@H]3CCC4=Cc5oncc5C[C@]4(C)[C@H]3CC[C@@]21C [Danazol] (33.3333 µM) | 0.0332 |
| Cc1nc2ccc(-n3ncc(C(=O)c4cc5ccccc5[nH]4)c3N)cc2[nH]1 (33.3333 µM) | 0.785 |

| SMILES | ACTA2 mRNA fold change |
| --- | --- |
| CNCc1ccc(-c2cc(-c3nc(-c4ccc(S(=O)(=O)C(C)C)cc4)cnc3N)on2)cc1 (11.1 µM) | 0.0206 |
| CNCCCC1c2ccccc2C=Cc2ccccc21 [Protryptyline hydrochloride] (22.2333 µM) | 0.577 |
| CNc1nccc(-c2cccnc2Oc2cc(C(=O)Nc3cccc(C(F)(F)F)c3)ccc2C)n1 (33.3333 µM) | 0.569 |
| NS(=O)(=O)C#Cc1ccccc1 [Pifithrin->m] (33.3333 µM) | 0.0598 |
| CCN1CCC(n2cc(CNc3cc(Cl)c4ncc(C#N)c(Nc5ccc(F)c(Cl)c5)c4c3)nn2)CC1 (33.3333 µM) | 0.0712 |
| CCN(CC)CCOc1ccc(Cc2ccccc2)cc1 [DPPE fumarate] (33.3333 µM) | 0.397 |
| OCCN1CCN(CCCN2c3ccccc3Sc3ccc(C(F)(F)F)cc32)CC1 (33.3333 µM) | 0.0188 |
| Cc1cc(C(=O)Nc2cc(Nc3ccc4c(/C=C/c5ccccn5)n[nH]c4c3)ccc2F)n(C)n1 (33.3333 µM) | 0.469 |
| CC(C)NCCCn1c(Sc2cc3c(cc2I)OCO3)nc2c(N)ncnc21 (33.3333 µM) | 1.26 |
| Clc1ccc(C2(c3ccc(-c4cn[nH]c4)cc3)CCNCC2)cc1 (33.3333 µM) | 0.0459 |
| CN(C)Cc1c(C(=O)NCCOc2ccc(C(=O)NO)cc2)oc2ccccc12 (33.3333 µM) | 0.00935 |
| CN1CCC(NC(=O)c2cc(-c3c(O)cc(O)cc3Oc3ccc([N+](=O)[O-])cc3)on2)CC1 (33.3333 µM) | 1.25 |
| CCN(CC)CCNC(=O)c1c(C)[nH]c(/C=C2\C(=O)Nc3ccc(F)cc32)c1C (6.66667 µM) | 1.2 |
| CN(C)C/C=C(/c1ccc(Br)cc1)c1cccnc1 [Zimelidine dihydrochloride] (11.1 µM) | 0.452 |
| CN1CCN(Cc2ccc(-c3cnc4[nH]cc(-c5ccc6[nH]ccc6c5)c4c3)cc2)CC1 (6.66667 µM) | 0.042 |
| Clc1ccccc1CNCC1CCC(CNCc2ccccc2Cl)CC1 (stereo not given) (33.3333 µM) | 0.0214 |
| COc1ccc(NS(=O)(=O)c2sc3ccc(Cl)cc3c2C)cc1N1CCNCC1 (33.3333 µM) | 0.0163 |
| Nc1ccc(C(=O)Nc2cccc(-c3nc(N4CCOCC4)c4oc5ncccc5c4n3)c2)cn1 (6.66667 µM) | 1.8 |
| CC[C@]1(O)C[C@@H]2CN(CCc3c([nH]c4ccccc34)[C@@](C(=O)OC)(c3cc4c(cc3OC)N(C)[C@H]3[C@@](O)(C(=O)OC)[C@H](OC(C)=O)[C@]5(CC)C=CCN6CC[C@]43[C@@H]65)C2)C1 [Vinblastine sulfate] (33.3333 µM) | 0.02 |
| CNCc1ccc(C)c(NC(=O)c2ccc(Nc3nc(-c4ccccc4)c4ccccc4n3)cc2)c1 (33.3333 µM) | 0.0244 |
